Test results reported in ChEMBL document CHEMBL3988442, “University of Dundee, Small-Polar-MMV Screening Library” (2021).
Screen size: about 69,000 compounds; about 420 (0.61%) showed an effect of 50% or more. This is one part of a sample in which strong results are shown more often than they occur.

target: T1, Histidine--tRNA ligase (Leishmania infantum) (UniProt A4I591); test: Leishmania infantum Histidine tRNA synthetase (LdHisRS); format: functional; set-up: scale not given: in the data most compounds retested in dose-response had high values; details: 30 µM
T1 sequence (whole entry): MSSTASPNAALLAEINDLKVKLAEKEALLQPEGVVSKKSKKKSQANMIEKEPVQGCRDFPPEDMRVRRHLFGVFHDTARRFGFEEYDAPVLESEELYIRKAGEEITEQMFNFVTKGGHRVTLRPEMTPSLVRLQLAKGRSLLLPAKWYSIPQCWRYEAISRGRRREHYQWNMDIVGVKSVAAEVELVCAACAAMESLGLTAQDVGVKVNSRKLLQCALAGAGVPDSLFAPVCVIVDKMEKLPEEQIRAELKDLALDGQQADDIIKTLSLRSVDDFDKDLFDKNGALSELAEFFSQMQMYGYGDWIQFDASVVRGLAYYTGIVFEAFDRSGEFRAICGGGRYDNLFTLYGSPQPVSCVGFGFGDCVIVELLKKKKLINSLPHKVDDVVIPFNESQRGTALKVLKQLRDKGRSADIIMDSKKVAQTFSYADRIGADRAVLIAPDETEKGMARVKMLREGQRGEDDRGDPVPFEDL

Compound | Percent Effect [%]
CC(C)CCN1N=C(C(=O)N2CCCCCC2)S(=O)(=O)c2ccccc21 | 10.2
Cc1cc(CN2CCc3nn(C(C)C)c(=O)cc3C2)no1 | 26.9
COCCOc1ccccc1C(=O)N1CCCCC1c1nccs1 (configuration not stated) | 50
CN1C(=O)CO[C@H](c2ccc(NC(=O)Nc3ccccc3)cc2)[C@H]1CO | 14.9
CCN1CCO[C@@H]2CN(C(=O)c3ccc4[nH]ccc4c3)CC[C@@H]2C1 | 26
CNc1nc2c(s1)C(c1ccccc1Cl)CC(=O)N2 (configuration not stated) | 57.5
CN(C)C[C@H]1OC[C@@H]2CCN(C(=O)Cc3cccs3)C[C@@H]21 | 7.89
Cc1nc(CN2CCc3nc(NC(C)C)nc(C)c3C2)cs1 | 47.9
C=Cc1cccc(CN2C[C@H]3CC[C@@H]2CN(Cc2c(C)noc2C)C3)c1 | 27.4
CCC1=N[C@@]2(CC[C@@H]3CN(S(C)(=O)=O)C[C@@H]32)C(=O)N1CC(C)C | 7.96
O=C(c1cncc(N2CC[C@@]3(O)CCNC[C@H]3C2)n1)N1CCCC1 | 0
CC(C)(C)C(=O)N1CCC(COCc2ccccc2)C1 (configuration not stated) | 8
COc1cc(CNCCc2cnn(C)c2)cc2c1OCCO2 | 24.8
Cc1nccn1-c1cccc(C2CCCN(C3CCCCC3)C2)n1 (configuration not stated) | 55.6
O=C1CC(c2ccc(C(=O)O)cc2)c2ncn(-c3cccnc3)c2N1 (configuration not stated) | 30
CC(C)c1nc(CN2CCC(CO)CC2)cs1 | 13.2
O=C(CN1CCN(c2ncccn2)[C@@H]2CS(=O)(=O)C[C@@H]21)N1CCCCC1 | -8.22
O=C(NC[C@H]1CCCC[C@H]1O)c1cccc2[nH]c(-c3ccco3)nc12 | 29.7
CN(C)CCCN(C)c1nccc(N2CCN[C@H]3CS(=O)(=O)C[C@H]32)n1 | 12.9
Cn1cc(C(=O)N2CC[C@@H]3[C@@H]2CCN3c2ncc(F)cn2)cn1 | 14.3
CCc1cc(N2CCS(=O)(=O)CC2)n2nc(C)c(C)c2n1 | 13.3
O=C1NC[C@@]2(C(=O)O)CN(Cc3ccc(Oc4ccccc4)cc3)C[C@@H]12 | 12.1
O=C(NCc1ccco1)[C@H]1CC[C@@H]2[C@@H](CCN2Cc2nccs2)O1 | 31.5
Cn1ncc(-c2cc(-c3cccc(O)c3)nc(N)c2C#N)c1C1CC1 | 64.6

Compound | Percent Effect [%]
CCn1nc2c(cc1=O)CN(CC(=O)Nc1cc(C(C)C)no1)CC2 | 21.2
CCO[C@H]1CN(CC2CCOCC2)[C@@H]2CCCO[C@H]12 | 7.92
O=C1O[C@@H]2CN(Cc3cc4ccccc4o3)C[C@@H]2N1Cc1ccccn1 | 0
CC(C)(C)C(=O)N1CC[C@H]2NC(=O)N(c3ccc(F)cc3)C(=O)[C@H]21 | 19.4
CCCn1nc2c(cc1=O)CN(Cc1cc(C)on1)CC2 | 55.8
CCc1cnc(CN(C)C(C)C(=O)N2CCc3ccccc3C2)s1 (configuration not stated) | 9.09
CSc1ccccc1C(=O)N1C[C@H]2CC[C@@H]1CN(C(=O)C1CCC1)C2 | 14.5
CC1CCN(S(=O)(=O)c2cccn(CC(=O)N3CCOCC3)c2=O)CC1 | -7.77
CC(CNC(=O)c1cnccn1)Oc1ccc(F)cc1 (configuration not stated) | 5.31
COc1ccc(-c2nc(CN3CCc4c(ncn4C)C3)cs2)cc1 | 57.5
Cn1nc2c(cc1=O)CN(Cc1nc(-c3cccs3)no1)CC2 | 20.3
NCc1ccnc(Oc2ccccc2)c1 | 59
Cc1cccc(CN2C[C@@H]3CN(C(=O)c4ccsc4)C[C@@H]3C2=O)n1 | 28.6
CC(Nc1nc(-c2ccncc2)nc2c1CCNC2)c1ccccc1 (configuration not stated) | 54.1
O=C(NC1CCC1)[C@@H]1CCO[C@@H]2CCN(CCc3ccccc3)C[C@H]21 | 15.4
CC(=O)N1CCO[C@@H]2CN(S(=O)(=O)c3cccs3)CC[C@@H]2C1 | 5.66
CCC[C@@H]1CN(C(=O)c2cc3ccccc3cc2O)C[C@H]1N(C)C | 77.1
COc1cccc(-c2n[nH]c3c2CN(C(=O)c2cccc(=O)[nH]2)CC3)c1 | 65.6
Cc1ccccc1-c1noc(CN2CCc3cncnc3C2)n1 | -42.2
CCn1nc(C)c(CN(CCOC)C(=O)c2cnc(C)nc2O)c1C | 20
CC(C)c1nc2cc(NC(=O)Cn3ccc(=O)[nH]c3=O)ccc2o1 | 14
COc1ccc(NC(=O)Cn2nc(C)c(C)cc2=O)cc1 | -0.8
Cc1cc(NC(=O)CN2CCc3nn(C)c(=O)cc3C2)no1 | 100
CCCS(=O)(=O)N1C[C@@H](c2nc(C)no2)C[C@H]2OCC[C@H]21 | 11.7

Compound | Percent Effect [%]
COc1ccccc1-c1ccccc1CC1(C(=O)O)CCNCC1 | 2.84
c1ccc(-c2noc(CNC3CCCN(c4cccnn4)C3)n2)nc1 (configuration not stated) | 67.7
O=C(C1CCOCC1)N1C[C@H]2CCC[C@@]2(COc2ccccn2)C1 | 0
CC(CCc1ccccc1F)C(=O)NS(C)(=O)=O (configuration not stated) | 16.9
NC(=O)NC(=O)CCN1CCN(CC2CC2)c2ccccc21 | 81.2
Cc1nc(CN2CC[C@@H]3O[C@@H](C(=O)N4CCOCC4)C[C@@H]32)cs1 | 17.4
CO[C@@H]1CN(S(=O)(=O)c2cn(C)cn2)[C@@H]2CCCO[C@@H]21 | 17.2
O=C(C1CCOCC1)N1CCO[C@H]2[C@H](Oc3ccccn3)CC[C@@H]21 | -1
Cc1nnsc1CN1C[C@H]2CC[C@@H]1CN(Cc1ccc(F)cc1)C2 | 8.33
O=S(=O)(CCCn1cncn1)Cc1ccccc1Cl | 19.7
CSc1nc(N)cc(N2C[C@@H]3CC[C@H](C2)N(Cc2cscn2)C3=O)n1 | 11
O=C([C@H]1CN(Cc2ccoc2)C[C@H]2OCC[C@@H]12)N1CCCCO1 | 22.2
CNC(=O)[C@@]12CCO[C@@H]1CCN(S(=O)(=O)c1cc(C)cc(C)c1)C2 | 13
CCNC(=O)N1CCc2ccc(NC(=O)NCc3ccsc3)cc21 | 31.7
COc1ccc(C2CC(=O)Nc3c2cnn3C)cc1 (configuration not stated) | 1.91
Cn1cc(C(=O)N2CCN(c3ccccc3)CC2)ccc1=O | 11
O=C(NCc1ccccn1)[C@]12COC[C@H]1CN(Cc1cccnc1)C2 | 11.1
Cc1cccc(N(CCC(N)=O)C(=O)c2cnccn2)c1 | 5
NC(=O)C1=NC2=NS(=O)(=O)c3ccccc3N2N1Cc1ccccc1Cl | 37.1
CN(C)C(=O)CO[C@H]1CN(Cc2ccc3c(c2)OCO3)[C@@H]2COC[C@H]12 | 13.2
O=C1CN(C(=O)c2cc(-c3ccco3)nc3c(Cl)cccc23)CCN1 | 81.7
Cc1ccc(-n2cc(S(=O)(=O)Nc3cccc(C(=O)O)c3C)cn2)cc1 | 13
COCC(=O)N1CC[C@H]2N(C)CC[C@@]2(C(=O)Nc2ccccc2)CC1 | 15.4
COc1ncccc1CN1C[C@@H]2COC[C@]2(COc2ccccn2)C1 | 7.69
